{"source": "the supplement of paper PMC3334620", "note": "Whole data set: some 33,000 sequences, median “E-score (-0.5 to 0.5)” near -0.056, cut for the highest 2% near 0.38. This excerpt belongs to a sample that is enriched for the highest values.", "data": [{"molecular_target": "Stb4 (UniProt P50104)", "sequence (P50104 whole entry, the tested form may be a part)": "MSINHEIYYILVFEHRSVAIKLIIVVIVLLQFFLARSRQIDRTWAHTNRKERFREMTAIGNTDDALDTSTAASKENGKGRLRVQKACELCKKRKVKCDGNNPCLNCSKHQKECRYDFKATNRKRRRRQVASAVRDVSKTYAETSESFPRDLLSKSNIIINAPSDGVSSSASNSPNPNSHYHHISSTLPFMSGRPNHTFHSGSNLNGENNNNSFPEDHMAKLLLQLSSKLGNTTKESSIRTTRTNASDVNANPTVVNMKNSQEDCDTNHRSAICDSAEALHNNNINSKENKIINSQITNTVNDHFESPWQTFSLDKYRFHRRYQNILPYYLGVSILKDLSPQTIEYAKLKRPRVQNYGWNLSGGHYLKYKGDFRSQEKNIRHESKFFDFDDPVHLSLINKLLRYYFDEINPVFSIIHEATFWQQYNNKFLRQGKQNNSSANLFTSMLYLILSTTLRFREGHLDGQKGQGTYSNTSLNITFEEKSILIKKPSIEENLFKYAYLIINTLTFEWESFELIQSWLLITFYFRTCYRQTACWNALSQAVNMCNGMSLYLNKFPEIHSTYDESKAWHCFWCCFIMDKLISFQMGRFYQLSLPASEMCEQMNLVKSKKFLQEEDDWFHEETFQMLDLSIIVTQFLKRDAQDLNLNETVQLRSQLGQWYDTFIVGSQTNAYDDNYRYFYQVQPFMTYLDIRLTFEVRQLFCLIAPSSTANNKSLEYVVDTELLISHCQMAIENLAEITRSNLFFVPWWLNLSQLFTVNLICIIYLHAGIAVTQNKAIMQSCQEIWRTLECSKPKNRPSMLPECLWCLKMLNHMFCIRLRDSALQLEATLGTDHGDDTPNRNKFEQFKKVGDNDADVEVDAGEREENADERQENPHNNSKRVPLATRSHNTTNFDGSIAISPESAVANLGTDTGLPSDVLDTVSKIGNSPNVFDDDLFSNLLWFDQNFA", "assay": "PBM E-score (8-mer binding enrichment) (E-score (-0.5 to 0.5)); higher = stronger / more preferred TF binding", "conditions": "protein concentration: 200 nM; construct: GST-DNA-binding domain", "method": "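Universal 'all 10-mer' protein binding microarrays (Agilent AMADID 015681) probed with GST-tagged S. cerevisiae TFs (full-length or DBD) made by in vitro transcription/translation (PURExpress), about 100-200 nM. Bound TF was detected with fluorescent anti-GST. Each ungapped 8-mer (which stands for itself and its reverse complement) is scored by the PBM enrichment score (E-score), a modified Wilcoxon-Mann-Whitney statistic from -0.5 to +0.5, computed with the Universal PBM Analysis Suite. Scale: above 0.35 generally sequence-specific binding.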", "values": [{"sequence": "CCTTCGAA", "PBM E-score": -0.117}, {"sequence": "ACAGGACA", "PBM E-score": -0.0558}, {"sequence": "ATCTTCGA", "PBM E-score": -0.171}, {"sequence": "ATAGCCGC", "PBM E-score": 0.236}, {"sequence": "CGTTTATA", "PBM E-score": -0.0024}, {"sequence": "GCCGAACA", "PBM E-score": 0.393}, {"sequence": "TCGGGAAA", "PBM E-score": 0.443}, {"sequence": "ATCTACCA", "PBM E-score": -0.135}, {"sequence": "GCGGATAA", "PBM E-score": 0.403}, {"sequence": "GCCATTCC", "PBM E-score": 0.127}, {"sequence": "AATGAGGC", "PBM E-score": -0.312}, {"sequence": "TACCCCGA", "PBM E-score": 0.342}, {"sequence": "CTATCCAA", "PBM E-score": -0.268}, {"sequence": "CGGTCGGC", "PBM E-score": 0.318}, {"sequence": "AAATGCGC", "PBM E-score": -0.041}, {"sequence": "TCCCGGGA", "PBM E-score": 0.409}, {"sequence": "CCCGTCGA", "PBM E-score": 0.102}, {"sequence": "GTCTCGGA", "PBM E-score": 0.442}, {"sequence": "TCCGAACA", "PBM E-score": 0.447}, {"sequence": "ACTCGTAA", "PBM E-score": 0.0295}, {"sequence": "TGTAAGAA", "PBM E-score": 0.101}, {"sequence": "AGCACAGA", "PBM E-score": -0.121}, {"sequence": "AGTTCCTG", "PBM E-score": -0.14}, {"sequence": "CCTTGGAG", "PBM E-score": -0.196}, {"sequence": "ACGGCCCG", "PBM E-score": 0.284}, {"sequence": "TATTTTGA", "PBM E-score": -0.151}, {"sequence": "GTTTAGAA", "PBM E-score": -0.0425}, {"sequence": "ATCTTCGG", "PBM E-score": 0.423}, {"sequence": "AGCCTAGG", "PBM E-score": -0.0301}, {"sequence": "ATGTTCGG", "PBM E-score": 0.392}, {"sequence": "GGGGACAA", "PBM E-score": 0.109}, {"sequence": "TGCCGGCA", "PBM E-score": 0.296}, {"sequence": "GGAGGATA", "PBM E-score": -0.0736}, {"sequence": "AAGCAGCT", "PBM E-score": -0.0723}, {"sequence": "CATCGGGC", "PBM E-score": 0.181}, {"sequence": "CGGACAGA", "PBM E-score": 0.129}, {"sequence": "ACTCGGTG", "PBM E-score": 0.124}, {"sequence": "CAGGATAG", "PBM E-score": -0.0723}, {"sequence": "CATCGGAG", "PBM E-score": 0.204}, {"sequence": "ATCAAGGC", "PBM E-score": -0.111}, {"sequence": "TACCGGTA", "PBM E-score": 0.149}, {"sequence": "CTTCCCGA", "PBM E-score": 0.438}, {"sequence": "AGGAAGCC", "PBM E-score": 0.0867}, {"sequence": "AACCGATG", "PBM E-score": 0.222}, {"sequence": "ATCGGGAC", "PBM E-score": 0.284}, {"sequence": "ATTTGGGG", "PBM E-score": -0.0633}, {"sequence": "CCAACTTC", "PBM E-score": -0.0561}, {"sequence": "TCAGAAGA", "PBM E-score": -0.217}, {"sequence": "CGACCCGA", "PBM E-score": 0.4}, {"sequence": "AATTCGGT", "PBM E-score": 0.278}, {"sequence": "GAGTGATC", "PBM E-score": -0.021}, {"sequence": "ATGTAAAG", "PBM E-score": -0.162}, {"sequence": "ATTCCGAA", "PBM E-score": 0.464}, {"sequence": "AGCTCGAC", "PBM E-score": -0.0952}, {"sequence": "GCTTCCAA", "PBM E-score": -0.147}, {"sequence": "ATATCCCG", "PBM E-score": 0.306}, {"sequence": "ATTCCGCA", "PBM E-score": 0.169}, {"sequence": "CGGAATAA", "PBM E-score": 0.384}, {"sequence": "ACCTGCAC", "PBM E-score": -0.0938}, {"sequence": "GCTTCGCA", "PBM E-score": -0.173}, {"sequence": "ACCCCCGA", "PBM E-score": 0.317}, {"sequence": "ATTTTCCC", "PBM E-score": 0.0682}, {"sequence": "CCACTGGG", "PBM E-score": -0.231}, {"sequence": "GCGTCGTA", "PBM E-score": 0.0854}, {"sequence": "CCCAATGC", "PBM E-score": -0.17}, {"sequence": "AGAATAAA", "PBM E-score": -0.194}, {"sequence": "ATTCCGTG", "PBM E-score": 0.363}, {"sequence": "CCTATCCA", "PBM E-score": -0.196}, {"sequence": "CAATCTGA", "PBM E-score": -0.0386}, {"sequence": "CCGAGGAC", "PBM E-score": 0.371}, {"sequence": "CTATCGTA", "PBM E-score": -0.199}, {"sequence": "GACCCTGC", "PBM E-score": 0.1}, {"sequence": "CCAGGCTA", "PBM E-score": -0.289}, {"sequence": "TATTCGCA", "PBM E-score": -0.147}, {"sequence": "ACTCCGGC", "PBM E-score": 0.281}, {"sequence": "AGTGCCGA", "PBM E-score": 0.423}, {"sequence": "CACTAAAC", "PBM E-score": -0.0976}, {"sequence": "GCCGAACC", "PBM E-score": 0.395}, {"sequence": "AGCATCAA", "PBM E-score": -0.15}, {"sequence": "GCCAAAGC", "PBM E-score": -0.121}, {"sequence": "AGGGTATC", "PBM E-score": -0.0302}, {"sequence": "ATGGGATG", "PBM E-score": -0.0874}, {"sequence": "CGTGTTTA", "PBM E-score": -0.00808}, {"sequence": "CGTTCTCC", "PBM E-score": -0.0997}, {"sequence": "CTCGGAAC", "PBM E-score": 0.485}, {"sequence": "GATCCGAC", "PBM E-score": 0.434}, {"sequence": "AATCATAA", "PBM E-score": -0.089}, {"sequence": "CCCGGGAC", "PBM E-score": 0.387}, {"sequence": "GCCACCGC", "PBM E-score": -0.0977}, {"sequence": "GTTGCCGA", "PBM E-score": 0.458}, {"sequence": "CACCGAAC", "PBM E-score": 0.224}, {"sequence": "CTAATCGA", "PBM E-score": -0.105}, {"sequence": "CCTCTTAA", "PBM E-score": -0.0505}, {"sequence": "GCGAGGGA", "PBM E-score": -0.129}, {"sequence": "AATGAAAG", "PBM E-score": -0.0359}, {"sequence": "AGCATTCA", "PBM E-score": -0.0667}, {"sequence": "ATTTCCCA", "PBM E-score": -0.0128}, {"sequence": "ACCGAATC", "PBM E-score": 0.357}, {"sequence": "AACCGAGG", "PBM E-score": 0.355}, {"sequence": "CGTTCCAA", "PBM E-score": -0.0817}, {"sequence": "CCGGGTCA", "PBM E-score": 0.276}, {"sequence": "CTACGAGC", "PBM E-score": -0.133}, {"sequence": "CAGCCGAC", "PBM E-score": 0.311}, {"sequence": "CTGGCTGC", "PBM E-score": -0.108}, {"sequence": "CCTTCTTA", "PBM E-score": -0.143}, {"sequence": "AATCGGGT", "PBM E-score": 0.325}, {"sequence": "GAAGCCGC", "PBM E-score": 0.193}, {"sequence": "CCAGATAC", "PBM E-score": -0.122}, {"sequence": "AGATGAAC", "PBM E-score": -0.0339}, {"sequence": "CCGAAATC", "PBM E-score": 0.405}, {"sequence": "GCAGCCAA", "PBM E-score": -0.103}, {"sequence": "CGTCTTGC", "PBM E-score": 0.125}, {"sequence": "TTCCCAAA", "PBM E-score": -0.234}, {"sequence": "CCGAGACA", "PBM E-score": 0.372}, {"sequence": "ATACCGAG", "PBM E-score": 0.377}, {"sequence": "AAGGGAGC", "PBM E-score": -0.0979}, {"sequence": "CTTTCGTC", "PBM E-score": -0.0646}, {"sequence": "TTGATCAA", "PBM E-score": -0.205}, {"sequence": "CGCGGAAC", "PBM E-score": 0.395}, {"sequence": "CAATTTGA", "PBM E-score": -0.046}, {"sequence": "CCGCAGTC", "PBM E-score": 0.112}, {"sequence": "GACGGAAA", "PBM E-score": 0.36}, {"sequence": "CCGATCCG", "PBM E-score": 0.445}, {"sequence": "CTCGGCTC", "PBM E-score": 0.422}, {"sequence": "CAGGAACG", "PBM E-score": -0.144}, {"sequence": "GCGTTCCA", "PBM E-score": -0.104}, {"sequence": "AGCCGGAA", "PBM E-score": 0.395}, {"sequence": "CCGGGATC", "PBM E-score": 0.384}, {"sequence": "CTGATCCA", "PBM E-score": -0.0972}, {"sequence": "AAGACTGA", "PBM E-score": -0.25}, {"sequence": "AATTCGGG", "PBM E-score": 0.39}, {"sequence": "CACTTCCC", "PBM E-score": 0.0457}, {"sequence": "CCCCCGAG", "PBM E-score": 0.352}, {"sequence": "ATTCTCGC", "PBM E-score": -0.286}, {"sequence": "ATTGGGTG", "PBM E-score": -0.0143}, {"sequence": "GAACCGGC", "PBM E-score": 0.262}, {"sequence": "CCGAGACC", "PBM E-score": 0.431}, {"sequence": "GTGTAAAA", "PBM E-score": -0.0759}, {"sequence": "GCTCCCGA", "PBM E-score": 0.41}, {"sequence": "AGTTCATC", "PBM E-score": -0.107}, {"sequence": "CGGGATAG", "PBM E-score": 0.191}, {"sequence": "AGACCCGA", "PBM E-score": 0.419}, {"sequence": "CACGAACA", "PBM E-score": -0.0987}, {"sequence": "CGAGTTGC", "PBM E-score": 0.0987}, {"sequence": "GCGGCAAA", "PBM E-score": 0.182}, {"sequence": "ACCGAGCG", "PBM E-score": 0.38}, {"sequence": "ATAGCAAT", "PBM E-score": -0.185}, {"sequence": "ACTCCGAC", "PBM E-score": 0.32}, {"sequence": "CGGCCCGA", "PBM E-score": 0.444}, {"sequence": "ACGGATAA", "PBM E-score": 0.416}, {"sequence": "CACCGAAA", "PBM E-score": 0.201}, {"sequence": "TATCCCGA", "PBM E-score": 0.398}, {"sequence": "GAGTCGGC", "PBM E-score": 0.223}, {"sequence": "CCCTATGC", "PBM E-score": -0.0929}, {"sequence": "AGGAATCA", "PBM E-score": -0.00647}, {"sequence": "AACCCGAG", "PBM E-score": 0.406}, {"sequence": "CTAAGTCA", "PBM E-score": -0.0795}, {"sequence": "ATATTCGG", "PBM E-score": 0.399}, {"sequence": "CTCTACTC", "PBM E-score": -0.106}, {"sequence": "ATATTCGC", "PBM E-score": -0.034}, {"sequence": "ATGCTCGA", "PBM E-score": -0.139}, {"sequence": "CGGATACC", "PBM E-score": 0.41}, {"sequence": "TTGGCAAA", "PBM E-score": -0.183}, {"sequence": "TCTTCCAA", "PBM E-score": -0.0347}, {"sequence": "ATTACCCG", "PBM E-score": 0.416}, {"sequence": "GCTTCGTA", "PBM E-score": -0.25}, {"sequence": "CATCCGTA", "PBM E-score": 0.329}, {"sequence": "CTTATCGA", "PBM E-score": -0.105}, {"sequence": "ATAGCCGG", "PBM E-score": 0.353}, {"sequence": "TCGGAAAA", "PBM E-score": 0.451}, {"sequence": "GGGTTTAA", "PBM E-score": 0.0372}, {"sequence": "TCTGGACA", "PBM E-score": -0.0785}]}]}
